# Reference: the supplement of paper PMC7411054
# Counter-ions that a name gives are not always drawn.
# Tested on: WPMY1-ACTB-RAB5A
# Assay: lowest phenotypically active concentration; higher = less potent
# Conditions: treatment time: 24 h
# How it was run: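 After 24 h at 0.3, 1, 3 or 9 µM, with four wells per treatment, fifteen gene-edited A549, HepG2 and WPMY1 reporter lines carrying BFP, GFP and RFP/FusionRed were imaged live. Each well's live-cell features were expressed relative to solvent control wells. Deviation required ≥3 of 4 wells past the 95th percentile of control Euclidean distances, and reproducibility a median replicate Pearson correlation over the 95th percentile of non-replicates. Phenotypic activity rested on both.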
row,Structure (SMILES),lowest phenotypically active concentration [µM]
1,Nc1nc(Cl)nc2c1ncn2[C@@H]1O[C@H](CO)[C@@H](O)[C@@H]1F [clofarabine],≤ 0.3
2,Cc1nc(Nc2ncc(C(=O)Nc3c(C)cccc3Cl)s2)cc(N2CCN(CCO)CC2)n1 [dasatinib],≤ 0.3
3,O=C(NCc1cccc(O)c1)Nc1nc(-c2ccncc2)cs1 [RKI 1447 dihydrochloride],≤ 0.3
4,CC(C)n1nc(-c2cc3cc(O)ccc3[nH]2)c2c(N)ncnc21,1
5,COc1ccc(-c2ccc3ncc4c(c3c2)n(-c2ccc(N3CCNCC3)c(C(F)(F)F)c2)c(=O)n4C)cn1,≤ 0.3
6,CC(C)(C)c1cnc(CSc2cnc(NC(=O)C3CCNCC3)s2)o1,≤ 0.3
7,O=C(O)c1ccc(Nc2ncc3c(n2)-c2ccc(Cl)cc2C(c2c(F)cccc2F)=NC3)cc1,≤ 0.3
8,COc1ccc(S(=O)(=O)N(C(C)=O)c2ccccc2/C=C/c2cc[n+]([O-])cc2)cc1,1
9,CC(C)(C)Nc1nc(Nc2ccc(C(N)=O)cc2)cc(N)c1C#N,3
10,Nc1cccc(-c2cc3c(Oc4cccc(O)c4)ncnc3[nH]2)c1,3
11,c1ccc2c(c1)Cc1c(Nc3ccc4c(c3)OCCO4)n[nH]c1-2,3
12,Cc1c(NC(=O)OC[C@@H]2COCCN2)cn2ncnc(Nc3ccc4c(cnn4Cc4cccc(F)c4)c3)c12,3
13,CCC(=O)N1CCN(c2ccc(-n3c(=O)ccc4cnc5ccc(-c6cnc7ccccc7c6)cc5c43)cc2C(F)(F)F)CC1 [Torin 1],≤ 0.3
14,COc1c(Nc2cc(C)[nH]n2)nc(Sc2ccc(S(=O)(=O)Cc3cccc([N+](=O)[O-])c3F)cc2F)nc1N1CCOCC1 [Centrinone],1
15,COc1cc2c(NC3CCN(C(C)C)CC3)nc(N3CCC(F)(F)CC3)nc2cc1OCCCN1CCCC1,1
16,CC(=O)c1c(C)c2cnc(Nc3ccc(N4CCNCC4)cn3)nc2n(C2CCCC2)c1=O,9
17,CN1c2ccccc2C(=O)N2CCc3c([nH]c4ccccc34)[C@H]21 [Evodiamine],1
18,CO[C@H]1C=CC=C(C)C(=O)NC2=CC(=O)C(NCCN(C)C)=C(C[C@@H](C)C[C@H](OC)[C@H](O)[C@@H](C)C=C(C)[C@@H]1OC(N)=O)C2=O [17-DMAG hydrochloride],≤ 0.3
19,Cc1noc(C)c1-c1cc(O)cc(C(O)c2ccccc2)c1 (centres undefined),3
20,O=C(Nc1ccc(-c2ccnc(Nc3ccc(N4CCOCC4)cc3)n2)cc1)[C@@H]1CCCN1,3

row,Structure (SMILES),lowest phenotypically active concentration [µM]
1,NC1(C(=O)N[C@@H](CCO)c2ccc(Cl)cc2)CCN(c2ncnc3[nH]ccc23)CC1,1
2,NC(=O)Nc1cc(-c2cccc(F)c2)sc1C(=O)N[C@H]1CCCNC1 [AZD 7762 hydrochloride],≤ 0.3
3,COc1cc2nc(-c3cc(F)ccc3O)nc(N[C@@H]3CNC[C@H]3C(C)(C)O)c2cc1OC,1
4,Cc1c[nH]c2nccc(Oc3c(F)cc(Nc4cc(Cl)nc(N)n4)cc3F)c12,≤ 0.3
5,C[C@H]1[C@H]2CC[C@H]3[C@@H]4CC=C5C[C@@H](N(C)C)CC[C@]5(C)[C@H]4CC[C@]23CN1C [Conessine],9
6,CON(C)C(=O)N1N=C(c2cc(F)ccc2F)S[C@@]1(CCCN)c1ccccc1 [ARRY 520 trifluoroacetate],≤ 0.3
7,CC[C@H](CO)Nc1nc(NCc2ccc(-c3ccccn3)cc2)c2ncn(C(C)C)c2n1,≤ 0.3
8,Oc1cccc(-c2nc(N3CCOCC3)c3oc4ncccc4c3n2)c1 [PI 103 hydrochloride],≤ 0.3
9,COc1cc(/C=C/c2ccc(OC)cc2OC)cc(OC)c1,1
10,COc1cc2c(cc1-c1c(C)noc1C)ncc1[nH]c(=O)n([C@H](C)c3ccccn3)c12 [I-BET 151 dihydrochloride],3
11,COc1cccc(-c2cc(F)ccc2[C@H]2Cc3nc(N)nc(C)c3C(=O)N2)n1,≤ 0.3
12,COc1cc(C(=O)NC2CCN(C)CC2)c(F)cc1Nc1ncc2c(n1)N(C1CCCC1)CC(F)(F)C(=O)N2C [TAK 960 hydrochloride],≤ 0.3
13,CC[C@]1(O)C[C@@H]2CN(CCc3c([nH]c4ccccc34)[C@@](C(=O)OC)(c3cc4c(cc3OC)N(C=O)[C@H]3[C@@](O)(C(=O)OC)[C@H](OC(C)=O)[C@]5(CC)C=CCN6CC[C@]43[C@@H]65)C2)C1 [vincristine],≤ 0.3
14,OC[C@H]1O[C@@H](n2cnc3c(NCc4ccco4)ncnc32)[C@H](O)[C@@H]1O [Kinetin riboside],1
15,N#Cc1c(C2CCNCC2)cc(-c2c(O)cccc2OCC2CC2)nc1N,3
16,C=CC(=O)Nc1cccc(Nc2nc(Nc3ccc(OCCOC)cc3)ncc2F)c1,3
17,COc1cc(N2CCC(N3CCN(C)CC3)CC2)ccc1Nc1ncnc(Nc2ccccc2S(=O)(=O)C(C)C)n1,9
18,Fc1ccccc1CNCc1ccc(-c2ccnc3[nH]ccc23)cc1 [OXA 06 dihydrochloride],1
19,C[C@H]1COCCN1c1cc(C2(S(=O)(=O)C3CC3)CC2)nc(-c2ccc(NC(=S)NCCO)cc2)n1,≤ 0.3
